# Experimental data published in article PMC7862700, “An all-to-all approach to the identification of sequence-specific readers for epigenetic DNA modifications on cytosine”.
# How the values were obtained:
# Experiment in all cases: DAPPL (digital affinity profiling via proximity ligation, sequencing); 10 mM Tris-HCl pH 7.5, 50 mM NaCl, 1 mM DTT, 4% glycerol, room temperature, 30 min; GST-TFs on glutathione beads, 16-mer random dsDNA library, 0.1% formaldehyde crosslink after washing; high values mean tight binding
# FLI1 = biological target: T1, FLI1 (Homo sapiens, UniProt Q01543 1-452); details: protein: recombinant; tags: N-terminal GST; dsDNA, one strand shown
# T1 sequence: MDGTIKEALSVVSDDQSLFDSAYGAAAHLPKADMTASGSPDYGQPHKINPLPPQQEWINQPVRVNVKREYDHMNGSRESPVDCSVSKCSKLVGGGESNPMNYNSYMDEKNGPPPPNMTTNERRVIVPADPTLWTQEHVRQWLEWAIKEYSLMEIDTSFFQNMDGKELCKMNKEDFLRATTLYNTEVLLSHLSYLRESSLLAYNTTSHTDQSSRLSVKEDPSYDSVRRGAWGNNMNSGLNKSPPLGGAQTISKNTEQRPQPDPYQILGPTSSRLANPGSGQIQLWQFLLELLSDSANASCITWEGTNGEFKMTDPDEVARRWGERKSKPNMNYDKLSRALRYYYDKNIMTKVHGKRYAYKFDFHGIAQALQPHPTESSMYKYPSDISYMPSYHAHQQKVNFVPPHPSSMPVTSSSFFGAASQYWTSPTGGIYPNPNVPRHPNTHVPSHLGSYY
# How it was run: (§1)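 Pools of DNA-barcoded human transcription factors, expressed in yeast as GST fusions on glutathione beads and combined with a tag-only sample, were incubated with 200 nmole of a 16-mer random double-stranded DNA library. Incubation took 30 min at room temperature in Tris/NaCl/DTT/glycerol buffer and was followed by washing, 0.1% formaldehyde crosslinking, proximity ligation (BsaI/T4 ligase, 1 h, 37 °C), PCR amplification and sequencing on an Illumina NextSeq500. Binding signal is the ratio of a hexamer's read frequency for a factor to its frequency for the tag-only sample.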
# ELK1 = biological target: T2, ELK1 (Homo sapiens, UniProt P19419 1-428); details: protein: recombinant; tags: N-terminal GST; dsDNA, one strand shown
# T2 sequence: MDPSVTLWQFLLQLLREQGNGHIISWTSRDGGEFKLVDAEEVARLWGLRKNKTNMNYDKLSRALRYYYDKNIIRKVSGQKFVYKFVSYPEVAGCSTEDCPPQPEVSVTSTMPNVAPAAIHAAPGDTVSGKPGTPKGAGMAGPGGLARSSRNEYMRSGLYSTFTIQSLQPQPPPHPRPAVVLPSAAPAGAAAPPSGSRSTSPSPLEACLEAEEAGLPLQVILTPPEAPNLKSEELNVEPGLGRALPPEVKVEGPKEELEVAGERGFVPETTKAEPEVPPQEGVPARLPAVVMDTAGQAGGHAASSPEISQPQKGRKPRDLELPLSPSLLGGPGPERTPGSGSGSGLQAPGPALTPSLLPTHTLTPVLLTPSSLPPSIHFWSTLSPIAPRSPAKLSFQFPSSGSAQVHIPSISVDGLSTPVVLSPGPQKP
# How it was run: as §1
# GABPA = biological target: T3, GABPA (Homo sapiens, UniProt Q06546 1-454); details: protein: recombinant; tags: N-terminal GST; dsDNA, one strand shown
# T3 sequence: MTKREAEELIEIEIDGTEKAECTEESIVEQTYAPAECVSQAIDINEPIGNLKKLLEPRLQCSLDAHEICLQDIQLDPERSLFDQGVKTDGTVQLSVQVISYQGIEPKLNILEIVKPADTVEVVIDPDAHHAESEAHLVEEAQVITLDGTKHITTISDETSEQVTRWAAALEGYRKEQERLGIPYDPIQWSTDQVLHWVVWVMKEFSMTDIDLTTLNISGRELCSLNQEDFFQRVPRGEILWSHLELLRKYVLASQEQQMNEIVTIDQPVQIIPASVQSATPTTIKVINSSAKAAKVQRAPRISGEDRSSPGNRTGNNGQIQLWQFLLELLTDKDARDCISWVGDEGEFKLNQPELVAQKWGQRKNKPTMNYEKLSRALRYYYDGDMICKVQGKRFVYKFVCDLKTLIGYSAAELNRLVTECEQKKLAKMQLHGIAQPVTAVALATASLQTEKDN
# How it was run: as §1
# ERG = biological target: T4, ERG (Homo sapiens, UniProt P11308 1-479); details: protein: recombinant; tags: N-terminal GST; dsDNA, one strand shown
# T4 sequence: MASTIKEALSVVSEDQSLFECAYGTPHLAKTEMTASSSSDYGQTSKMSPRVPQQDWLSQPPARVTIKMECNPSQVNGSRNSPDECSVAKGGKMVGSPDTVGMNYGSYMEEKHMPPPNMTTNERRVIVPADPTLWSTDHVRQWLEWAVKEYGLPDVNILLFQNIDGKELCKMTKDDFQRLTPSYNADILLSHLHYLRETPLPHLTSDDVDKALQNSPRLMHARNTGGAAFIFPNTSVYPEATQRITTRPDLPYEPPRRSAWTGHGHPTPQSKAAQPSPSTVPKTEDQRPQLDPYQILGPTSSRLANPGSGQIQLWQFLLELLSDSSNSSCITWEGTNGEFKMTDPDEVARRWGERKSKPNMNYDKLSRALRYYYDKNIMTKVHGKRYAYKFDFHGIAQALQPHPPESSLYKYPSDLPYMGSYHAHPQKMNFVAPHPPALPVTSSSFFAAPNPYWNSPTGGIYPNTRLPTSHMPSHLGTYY
# How it was run: as §1
# ELF1 = ELF1 (Homo sapiens, UniProt P32519 1-619); details: protein: recombinant; tags: N-terminal GST; dsDNA, one strand shown
# How it was run: as §1
# EHF = biological target: T5, EHF (Homo sapiens, UniProt Q9NZC4 1-300); details: protein: recombinant; tags: N-terminal GST; dsDNA, one strand shown
# T5 sequence: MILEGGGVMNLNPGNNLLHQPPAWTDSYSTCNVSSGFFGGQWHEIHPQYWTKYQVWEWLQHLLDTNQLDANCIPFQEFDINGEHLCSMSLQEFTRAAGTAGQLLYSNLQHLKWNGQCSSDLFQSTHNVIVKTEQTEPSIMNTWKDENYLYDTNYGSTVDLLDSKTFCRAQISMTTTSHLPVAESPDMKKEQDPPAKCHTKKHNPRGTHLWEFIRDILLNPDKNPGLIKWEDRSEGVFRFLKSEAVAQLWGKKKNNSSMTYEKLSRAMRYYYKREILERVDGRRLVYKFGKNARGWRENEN
# How it was run: as §1
# SPI1 = SPI1 (Homo sapiens, UniProt P17947 1-270); details: protein: recombinant; tags: N-terminal GST; dsDNA, one strand shown
# How it was run: as §1
# SPIB = SPIB (Homo sapiens, UniProt Q01892 1-262); details: protein: recombinant; tags: N-terminal GST; dsDNA, one strand shown
# How it was run: as §1
# ELK3 = biological target: T6, ELK3 (Homo sapiens, UniProt P41970 1-407); details: protein: recombinant; tags: N-terminal GST; dsDNA, one strand shown
# T6 sequence: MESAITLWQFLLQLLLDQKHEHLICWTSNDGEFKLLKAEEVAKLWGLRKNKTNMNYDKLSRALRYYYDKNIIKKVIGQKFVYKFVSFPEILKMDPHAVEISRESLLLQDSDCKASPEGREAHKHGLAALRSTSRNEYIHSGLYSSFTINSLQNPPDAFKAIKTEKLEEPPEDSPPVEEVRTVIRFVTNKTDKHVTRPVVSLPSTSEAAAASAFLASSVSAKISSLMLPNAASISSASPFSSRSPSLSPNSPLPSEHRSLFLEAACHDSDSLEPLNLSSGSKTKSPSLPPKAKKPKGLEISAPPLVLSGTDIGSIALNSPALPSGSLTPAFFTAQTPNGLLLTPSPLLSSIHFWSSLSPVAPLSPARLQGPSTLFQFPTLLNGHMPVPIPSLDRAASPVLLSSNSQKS
# How it was run: as §1
# FEV = biological target: T7, FEV (Homo sapiens, UniProt Q99581 1-238); details: protein: recombinant; tags: N-terminal GST; dsDNA, one strand shown
# T7 sequence: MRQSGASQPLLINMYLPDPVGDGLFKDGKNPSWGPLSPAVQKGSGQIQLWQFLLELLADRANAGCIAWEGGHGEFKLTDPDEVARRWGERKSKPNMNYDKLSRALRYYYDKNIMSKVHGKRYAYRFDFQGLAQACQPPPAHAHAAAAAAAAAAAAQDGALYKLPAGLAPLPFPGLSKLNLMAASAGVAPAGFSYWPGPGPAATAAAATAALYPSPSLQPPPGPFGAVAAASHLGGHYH
# How it was run: as §1
# ETV5 = ETV5 (Homo sapiens, UniProt P41161 1-510); details: protein: recombinant; tags: N-terminal GST; dsDNA, one strand shown
# How it was run: as §1
# HSF1 = HSF1 (Homo sapiens, UniProt Q00613 1-529); details: protein: recombinant; tags: N-terminal GST; chain copies: 3; dsDNA, one strand shown
# How it was run: as §1
# SPIC = biological target: T8, SPIC (Homo sapiens, UniProt Q8N5J4 1-248); details: protein: recombinant; tags: N-terminal GST; dsDNA, one strand shown
# T8 sequence: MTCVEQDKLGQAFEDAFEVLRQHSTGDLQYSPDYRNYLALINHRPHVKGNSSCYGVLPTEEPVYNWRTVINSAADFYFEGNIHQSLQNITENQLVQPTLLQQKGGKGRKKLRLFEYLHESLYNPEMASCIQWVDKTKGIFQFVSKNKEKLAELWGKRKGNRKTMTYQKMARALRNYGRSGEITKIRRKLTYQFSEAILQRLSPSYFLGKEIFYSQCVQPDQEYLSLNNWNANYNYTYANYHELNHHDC
# How it was run: as §1
# ELF4 = ELF4 (Homo sapiens, UniProt Q99607 1-663); details: protein: recombinant; tags: N-terminal GST; dsDNA, one strand shown
# How it was run: as §1
# ELK4 = biological target: T9, ELK4 (Homo sapiens, UniProt P28324-2 1-405); details: protein: recombinant; tags: N-terminal GST; dsDNA, one strand shown
# T9 sequence: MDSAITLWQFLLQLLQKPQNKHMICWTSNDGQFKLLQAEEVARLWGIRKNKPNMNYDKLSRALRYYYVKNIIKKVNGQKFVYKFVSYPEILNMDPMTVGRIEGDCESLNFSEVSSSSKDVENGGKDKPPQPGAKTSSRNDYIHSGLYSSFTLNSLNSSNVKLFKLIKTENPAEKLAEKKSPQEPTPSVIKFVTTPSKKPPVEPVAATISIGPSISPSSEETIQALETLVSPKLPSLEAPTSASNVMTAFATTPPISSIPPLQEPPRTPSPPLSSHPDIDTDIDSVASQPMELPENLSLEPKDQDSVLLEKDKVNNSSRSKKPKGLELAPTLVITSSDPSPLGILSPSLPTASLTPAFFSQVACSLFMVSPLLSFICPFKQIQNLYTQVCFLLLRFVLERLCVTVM
# How it was run: as §1
# ETV2 = biological target: T10, ETV2 (Homo sapiens, UniProt O00321 1-342); details: protein: recombinant; tags: N-terminal GST; dsDNA, one strand shown
# T10 sequence: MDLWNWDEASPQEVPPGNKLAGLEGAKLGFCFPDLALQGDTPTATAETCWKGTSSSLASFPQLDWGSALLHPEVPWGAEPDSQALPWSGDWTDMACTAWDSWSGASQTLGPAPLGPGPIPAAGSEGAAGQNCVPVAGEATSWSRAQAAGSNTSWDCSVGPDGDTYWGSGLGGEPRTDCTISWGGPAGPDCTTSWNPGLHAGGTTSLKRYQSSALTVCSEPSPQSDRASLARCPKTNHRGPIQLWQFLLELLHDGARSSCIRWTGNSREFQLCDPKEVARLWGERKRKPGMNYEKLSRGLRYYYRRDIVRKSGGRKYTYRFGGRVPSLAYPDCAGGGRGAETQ
# How it was run: as §1
# ELF3 = biological target: T11, ELF3 (Homo sapiens, UniProt P78545 1-371); details: protein: recombinant; tags: N-terminal GST; dsDNA, one strand shown
# T11 sequence: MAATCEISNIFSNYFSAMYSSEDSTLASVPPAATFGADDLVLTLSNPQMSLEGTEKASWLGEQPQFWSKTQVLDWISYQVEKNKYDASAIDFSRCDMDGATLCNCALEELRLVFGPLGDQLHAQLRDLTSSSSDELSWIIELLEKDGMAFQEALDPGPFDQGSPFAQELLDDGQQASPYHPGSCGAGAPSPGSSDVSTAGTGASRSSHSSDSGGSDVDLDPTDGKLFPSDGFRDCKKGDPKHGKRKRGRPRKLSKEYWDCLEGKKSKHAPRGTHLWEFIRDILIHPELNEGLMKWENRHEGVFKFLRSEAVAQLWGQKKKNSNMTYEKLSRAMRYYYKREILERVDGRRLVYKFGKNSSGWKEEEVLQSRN
# How it was run: as §1
# CRX = CRX (Homo sapiens, UniProt O43186 1-299); details: protein: recombinant; tags: N-terminal GST; dsDNA, one strand shown
# How it was run: as §1
# ETV1 = ETV1 (Homo sapiens, UniProt P50549 1-477); details: protein: recombinant; tags: N-terminal GST; dsDNA, one strand shown
# How it was run: as §1
# SPIB, sequence (Q01892 whole entry): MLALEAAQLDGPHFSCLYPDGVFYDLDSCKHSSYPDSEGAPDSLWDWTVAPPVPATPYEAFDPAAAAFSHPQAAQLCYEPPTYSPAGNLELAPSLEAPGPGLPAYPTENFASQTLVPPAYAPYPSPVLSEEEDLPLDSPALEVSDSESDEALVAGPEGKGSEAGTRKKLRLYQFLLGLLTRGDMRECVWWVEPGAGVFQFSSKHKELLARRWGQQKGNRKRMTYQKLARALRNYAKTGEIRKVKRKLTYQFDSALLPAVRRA
# HSF1, sequence (Q00613 whole entry): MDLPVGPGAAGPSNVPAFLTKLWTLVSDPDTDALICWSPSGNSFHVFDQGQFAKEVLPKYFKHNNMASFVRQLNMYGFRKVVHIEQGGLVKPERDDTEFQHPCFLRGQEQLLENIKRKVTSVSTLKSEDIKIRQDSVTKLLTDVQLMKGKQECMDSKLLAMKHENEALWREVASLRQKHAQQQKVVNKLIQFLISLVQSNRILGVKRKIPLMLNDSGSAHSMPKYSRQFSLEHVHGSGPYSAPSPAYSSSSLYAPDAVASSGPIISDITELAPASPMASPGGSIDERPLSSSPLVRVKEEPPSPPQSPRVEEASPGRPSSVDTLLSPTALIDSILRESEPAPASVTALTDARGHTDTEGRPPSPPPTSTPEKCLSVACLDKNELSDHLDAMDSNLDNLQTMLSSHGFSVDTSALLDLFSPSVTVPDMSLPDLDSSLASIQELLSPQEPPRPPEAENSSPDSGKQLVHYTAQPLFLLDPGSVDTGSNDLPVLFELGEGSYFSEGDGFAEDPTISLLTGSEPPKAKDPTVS
# ELF4, sequence (Q99607 whole entry): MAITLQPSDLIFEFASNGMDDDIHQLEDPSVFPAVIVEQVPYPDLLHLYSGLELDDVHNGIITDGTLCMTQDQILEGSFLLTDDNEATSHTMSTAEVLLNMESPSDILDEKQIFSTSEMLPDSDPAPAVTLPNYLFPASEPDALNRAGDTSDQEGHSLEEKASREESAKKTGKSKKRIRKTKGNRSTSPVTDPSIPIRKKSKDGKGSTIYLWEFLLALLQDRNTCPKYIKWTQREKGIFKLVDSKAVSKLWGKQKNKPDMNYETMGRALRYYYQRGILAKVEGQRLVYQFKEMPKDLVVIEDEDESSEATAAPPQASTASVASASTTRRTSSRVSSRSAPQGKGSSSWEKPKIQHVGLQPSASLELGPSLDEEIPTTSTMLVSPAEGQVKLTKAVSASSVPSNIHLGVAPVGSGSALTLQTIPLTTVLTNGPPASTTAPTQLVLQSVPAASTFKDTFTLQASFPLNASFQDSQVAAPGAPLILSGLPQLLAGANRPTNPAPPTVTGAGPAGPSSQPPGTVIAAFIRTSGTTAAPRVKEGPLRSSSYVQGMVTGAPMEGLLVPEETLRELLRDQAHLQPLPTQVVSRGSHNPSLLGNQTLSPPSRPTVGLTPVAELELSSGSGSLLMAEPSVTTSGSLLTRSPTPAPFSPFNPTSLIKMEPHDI
# ELF1, sequence (P32519 whole entry): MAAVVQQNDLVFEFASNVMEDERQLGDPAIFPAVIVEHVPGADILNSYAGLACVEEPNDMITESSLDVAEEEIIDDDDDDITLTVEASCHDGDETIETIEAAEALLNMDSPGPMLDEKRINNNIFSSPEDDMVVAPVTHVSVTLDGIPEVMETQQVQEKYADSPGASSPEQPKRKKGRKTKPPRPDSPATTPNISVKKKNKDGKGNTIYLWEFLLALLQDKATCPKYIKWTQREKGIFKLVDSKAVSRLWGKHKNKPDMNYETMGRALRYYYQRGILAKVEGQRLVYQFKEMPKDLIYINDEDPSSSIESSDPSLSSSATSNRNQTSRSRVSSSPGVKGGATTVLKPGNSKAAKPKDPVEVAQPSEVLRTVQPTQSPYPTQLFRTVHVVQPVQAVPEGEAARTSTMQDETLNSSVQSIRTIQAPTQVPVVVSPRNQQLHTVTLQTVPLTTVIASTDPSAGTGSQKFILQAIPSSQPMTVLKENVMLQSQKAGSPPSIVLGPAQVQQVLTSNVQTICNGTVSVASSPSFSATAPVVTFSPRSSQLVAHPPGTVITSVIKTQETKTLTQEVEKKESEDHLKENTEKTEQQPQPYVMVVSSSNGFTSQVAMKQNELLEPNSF
# ETV1, sequence (P50549 whole entry): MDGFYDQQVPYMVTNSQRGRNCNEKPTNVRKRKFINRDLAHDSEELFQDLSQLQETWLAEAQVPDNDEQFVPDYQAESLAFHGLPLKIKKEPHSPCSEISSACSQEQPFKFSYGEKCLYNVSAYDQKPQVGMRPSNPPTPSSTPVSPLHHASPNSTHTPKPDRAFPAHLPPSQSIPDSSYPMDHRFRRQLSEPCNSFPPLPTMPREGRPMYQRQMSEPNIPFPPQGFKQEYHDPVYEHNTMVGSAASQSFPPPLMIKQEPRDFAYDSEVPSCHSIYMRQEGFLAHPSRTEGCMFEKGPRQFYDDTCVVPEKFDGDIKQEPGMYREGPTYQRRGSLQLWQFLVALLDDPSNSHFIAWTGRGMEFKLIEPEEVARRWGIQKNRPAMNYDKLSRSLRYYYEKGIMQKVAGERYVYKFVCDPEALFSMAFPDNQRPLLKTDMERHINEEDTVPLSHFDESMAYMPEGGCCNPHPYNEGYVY
# ETV5, sequence (P41161 whole entry): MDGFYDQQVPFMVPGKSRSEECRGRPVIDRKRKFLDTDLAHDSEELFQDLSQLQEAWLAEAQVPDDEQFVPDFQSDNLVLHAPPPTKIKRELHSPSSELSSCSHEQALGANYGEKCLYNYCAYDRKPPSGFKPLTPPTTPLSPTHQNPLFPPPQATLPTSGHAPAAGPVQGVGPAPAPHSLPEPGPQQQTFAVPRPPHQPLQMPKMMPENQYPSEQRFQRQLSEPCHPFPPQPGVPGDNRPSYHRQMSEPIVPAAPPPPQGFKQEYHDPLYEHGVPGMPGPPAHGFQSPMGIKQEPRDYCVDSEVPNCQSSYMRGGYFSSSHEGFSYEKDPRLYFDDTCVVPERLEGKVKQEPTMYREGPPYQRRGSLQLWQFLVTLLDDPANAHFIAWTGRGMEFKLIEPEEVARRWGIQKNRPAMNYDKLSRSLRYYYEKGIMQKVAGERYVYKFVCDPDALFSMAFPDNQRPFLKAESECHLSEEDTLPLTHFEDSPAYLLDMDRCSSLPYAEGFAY
# CRX, sequence (O43186 whole entry): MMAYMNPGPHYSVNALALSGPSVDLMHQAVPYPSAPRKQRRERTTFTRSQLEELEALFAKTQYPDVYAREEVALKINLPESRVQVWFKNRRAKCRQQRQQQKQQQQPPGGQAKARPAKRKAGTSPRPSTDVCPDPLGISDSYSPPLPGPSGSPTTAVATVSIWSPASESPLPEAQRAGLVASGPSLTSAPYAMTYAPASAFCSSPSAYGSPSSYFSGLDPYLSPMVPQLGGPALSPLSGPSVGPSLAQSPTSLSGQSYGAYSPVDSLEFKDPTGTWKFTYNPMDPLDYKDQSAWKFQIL
sequence,measurement,setting,value
ATTCGA,binding signal,FLI1,"1.3 fold enrichment (6-mer frequency, TF over GST control)"
same,binding signal,ELK1,"1.22 fold enrichment (6-mer frequency, TF over GST control)"
same,binding signal,GABPA,"1.37 fold enrichment (6-mer frequency, TF over GST control)"
same,binding signal,ERG,"1.33 fold enrichment (6-mer frequency, TF over GST control)"
same,binding signal,ELF1,"1.41 fold enrichment (6-mer frequency, TF over GST control)"
same,binding signal,EHF,"1.29 fold enrichment (6-mer frequency, TF over GST control)"
same,binding signal,SPI1,"1.32 fold enrichment (6-mer frequency, TF over GST control)"
same,binding signal,SPIB,"1.38 fold enrichment (6-mer frequency, TF over GST control)"
same,binding signal,ELK3,"1.25 fold enrichment (6-mer frequency, TF over GST control)"
same,binding signal,FEV,"1.27 fold enrichment (6-mer frequency, TF over GST control)"
same,binding signal,ETV5,"1.28 fold enrichment (6-mer frequency, TF over GST control)"
same,binding signal,HSF1,"2.51 fold enrichment (6-mer frequency, TF over GST control)"
same,binding signal,SPIC,"1.41 fold enrichment (6-mer frequency, TF over GST control)"
same,binding signal,ELF4,"1.38 fold enrichment (6-mer frequency, TF over GST control)"
same,binding signal,ELK4,"1.2 fold enrichment (6-mer frequency, TF over GST control)"
same,binding signal,ETV2,"1.37 fold enrichment (6-mer frequency, TF over GST control)"
same,binding signal,ELF3,"1.55 fold enrichment (6-mer frequency, TF over GST control)"
same,binding signal,CRX,"1.63 fold enrichment (6-mer frequency, TF over GST control)"
same,binding signal,ETV1,"1.3 fold enrichment (6-mer frequency, TF over GST control)"
